Bioassay records deposited in PubChem by Broad Institute.
The list is not random: actives were taken first. Their share in the collection is about 2.5%.
BJeLR viab HTS: BJeLR cell viability reduction; BJeLR fibroblasts viability, CellTiterGlo ATP luminescence, 48 h; HRASV12, hTERT and SV40 LT/ST transformed; viability loss activity score, % (no concentration beside the values); 30,000 compounds, 0.64% hits; AID 2275; in the data active means viability loss activity score above about 50%;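 further: higher score means fewer live cells and less ATP luminescence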
MITF inhib: MITF inhibition; TRPM1 promoter luciferase, luminescence, 24 h; inhibition, % (no concentration beside the values); 37,000 compounds, 0.28% hits; AID 2240; in the data active means inhibition above about 85%;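 further: human melanocyte line stably carrying TRPM1 promoter luciferase reporter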
YB-1 expression: YB-1 expression inhibition. U2OS, qRT-PCR YB-1 vs CDIP delta delta Cp, 16 h; active compounds read high; zero = DMSO, each unit about twofold. delta delta Cp (YB-1 minus CDIP) (no concentration beside the values). 30,000 compounds, 0.37% hits. AID 434959;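 active means delta delta Cp rounded down to an integer at or above 3, about 3 SD of DMSO wells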;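 further: higher means less YB-1 transcript or more CDIP transcript relative to DMSO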
U2OS ROS induce: inducers of reactive oxygen species in cancer cells. U2OS ROS induction, H2DCF-DA fluorescence. ROS induction (% of piperlongumine), % at 10 µM. 46,000 compounds, 2% hits. AID 624156; in the data active means ROS induction above about 79%, passing the limit was not always enough;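 further: 0% = DMSO vehicle median and 100% = reference compound median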
Starred values were filed as active, the others as inactive; nt = no result shown.

SMILES	BJeLR viab HTS	MITF inhib	YB-1 expression	U2OS ROS induce
C[C@H](CO)N1C[C@H](C)[C@H](CN(C)Cc2ccc(Oc3ccccc3)cc2)Oc2c(NC(=O)c3nc4ccccc4s3)cccc2C1=O	-1	11	0.25	48
CCOC(=O)CN1C(=O)S/C(=C/c2ccc3c(c2)n(C)c(=O)n3C)C1=O	1	nt	nt	0
CN(C)CCCn1cc(C2=C(c3c[nH]c4ccccc34)C(=O)NC2=O)c2ccccc21	2	-13	0.61	81*
CCC(C)[C@H]1C(=O)O[C@H](C(C)C)C(=O)N(C)[C@@H](C(C)C)C(=O)O[C@H](C(C)C)C(=O)N(C)[C@@H](C(C)C)C(=O)O[C@H](CC(C)C)C(=O)N1C (stereo partly drawn)	79*	78	0.71	-4
O=C(NO)c1cccc(C(=O)N/N=C/c2cc(O)ccc2O)c1	nt	nt	-1.1	107*
C[C@H]1CN([C@@H](C)CO)C(=O)c2cccc(NC(=O)c3nc4ccccc4s3)c2O[C@H]1CN(C)Cc1ccccc1	1	-6	0.21	11
Oc1cc(O)cc(/C=C/c2ccc(O)c(O)c2)c1	-10	94*	-0.071	7
Cc1cc(C(=O)Nc2cccc3c2O[C@H](CN(C)Cc2ccc(C(=O)Nc4ccccc4N)cc2)[C@@H](C)CN([C@H](C)CO)C3=O)n(C)n1	nt	1	-0.22	130*
Cc1ccc(S(=O)(=O)N[C@@H](Cc2ccccc2)C(=O)CCl)cc1	25	83	0.84	79*
C[C@@H]1O[C@@H](Oc2ccc(-c3coc4cc(O[C@@H]5O[C@@H](C)[C@H](O)[C@@H](O)[C@H]5O)cc(O)c4c3=O)cc2)[C@H](O)[C@H](O)[C@H]1O	-5	-33	-0.47	3
C[C@H]1CN([C@@H](C)CO)C(=O)c2cccc(NC(=O)c3nc4ccccc4s3)c2O[C@H]1CN(C)Cc1ccc(C(=O)Nc2ccccc2N)cc1	nt	24	0.19	172*
O=C(Nc1c(C(=O)c2ccccc2)oc2ccccc12)c1ccc(Cl)cc1	1	nt	nt	nt
COC(=O)C(CC#Cc1ccc2c(c1)[C@]1(C(=O)N2)[C@H](C(N)=O)[C@H]2C(=O)O[C@H](c3ccccc3)[C@H](c3ccccc3)N2[C@@H]1c1ccc(OCCO)cc1)C(=O)OC	nt	nt	0.17	30
C[C@H](CO)N1C[C@H](C)[C@@H](CN(C)Cc2ccc3c(c2)OCO3)Oc2ccc(NC(=O)Cc3cn(C)c4ccccc34)cc2C1=O	-1	23	0.081	117*
C[C@@H]1CN([C@H](C)CO)C(=O)c2cccc(NC(=O)CCCCCC(=O)Nc3ccccc3N)c2O[C@@H]1CN(C)Cc1ccc(Oc2ccccc2)cc1	nt	21	-0.25	9
CCOC(=O)C1=C(N)c2ccccc2CC1(C)CC (stereo not drawn)	-3	nt	nt	nt
CO[C@@]12[C@H](COC(N)=O)C3=C(C(=O)C(C)=C(N)C3=O)N1C[C@@H]1N[C@@H]12	58*	65	0.45	-7
COc1cc2c(cc1OC)N1C(=O)C[C@]34C=CCN5CC[C@@H]2[C@@H](CC3)[C@]514	nt	nt	0.16	86*
O=C(Cc1ccccc1)NC1(C(=O)Nc2cccc(Cl)c2)CCCCC1	-3	nt	nt	-7
O=C(NCC(O)CO)[C@]1(CCS(=O)(=O)c2ccccc2)N=C(c2ccc(OCCCO)cc2)O[C@@H]1c1ccccc1 (stereo partly drawn)	nt	nt	0.55	24
C=CCNC(=O)[C@H]1[C@@H]2C(=O)O[C@@H](c3ccccc3)[C@@H](c3ccccc3)N2[C@@H](c2ccc(OCCO)cc2)[C@]12C(=O)N(C(=O)OCCOC)c1ccc(C#CCC(C(=O)OC)C(=O)OC)cc12	nt	nt	0.34	157*
Cc1ccc2nc(C(F)(F)F)cc(N3CCN(/C=C(/C#N)S(=O)(=O)c4ccccn4)CC3)c2c1	-6	nt	nt	93*
Cc1ccc(C(=O)OCC2OC3C(Oc4c(C)c(=O)ncn43)C2OC(=O)c2ccc(C)cc2)cc1 (stereo not drawn)	-7	nt	nt	-5
CN(C(=O)/C=C\c1ccc2c(c1)OCO2)C(C(=O)Nc1ccc2c(c1)OCO2)c1ccccc1 (stereo not drawn)	0	nt	nt	nt
COc1ccc(OC)c(C2=NOC(C(=O)N(C)C3CCCCC3)C2)c1 (stereo not drawn)	-8	nt	nt	nt
SMILES	BJeLR viab HTS	MITF inhib	YB-1 expression	U2OS ROS induce
COc1ccc(CN(C)C[C@@H]2Oc3ccc(NC(=O)NC4CCCCC4)cc3CC(=O)N([C@H](C)CO)C[C@H]2C)cc1	nt	7	6.7*	0
CCOc1cc(/C=C2\Sc3ccccc3C2=O)cc(I)c1O	1	nt	nt	96*
C[C@H](CO)N1C[C@H](C)[C@@H](CN(C)Cc2ccc(-c3ccccc3)cc2)Oc2ccc(NC(=O)Cc3ccccc3)cc2C1=O	2	-6	-0.0095	274*
C[C@H](CO)N1C[C@H](C)[C@@H](CN(C)C(=O)Nc2ccc(C(F)(F)F)cc2)Oc2ccc(NC(=O)C3CC3)cc2C1=O	nt	-5	3.3*	18
C[C@H]1CN([C@@H](C)CO)C(=O)c2cc(NC(=O)CCCN(C)C)ccc2O[C@@H]1CN(C)CC1CCCCC1	2	-11	-0.068	-10
Cc1ccc(S(=O)(=O)N(C)C[C@H]2Oc3ccc(NS(=O)(=O)c4ccc(Cl)cc4)cc3CC(=O)N([C@@H](C)CO)C[C@H]2C)cc1	nt	7	-0.12	212*
C=CCSc1nnc2c(n1)OC(c1ccc(-c3ccc(F)cc3)o1)N(C(C)=O)c1ccccc1-2 (stereo not drawn)	-3	-3	0.17	118*
Cc1cc(C)cc(NC(=O)Cc2cccs2)c1	5	nt	nt	-8
C[C@H]1CN([C@@H](C)CO)C(=O)c2cc(NC(=O)Cc3cn(C)c4ccccc34)ccc2O[C@@H]1CN(C)Cc1ccc(Oc2ccccc2)cc1	-5	25	-0.14	134*
Cc1ccsc1/C=N/NC(=O)c1ccccn1	nt	nt	0.2	2
COc1ccccc1C1CC(=O)NC(C)=C1C(=O)OC1CCCC1 (stereo not drawn)	0	nt	nt	nt
O=c1c2ccccc2nc(SCc2cccc3nsnc23)n1-c1ccccc1	nt	1	nt	5
Cc1ccc(Nc2ncc(C(=O)N3CCCCCC3)c3ccccc23)cc1Cl	0	nt	nt	nt
O=C(Nc1cccc(-c2cn3cccnc3n2)c1)C1CCCC1	1	nt	nt	nt
O=C(O)CCC(=O)Nc1ccc(Cc2ccncc2)cc1	-3	-10	8.6*	-14
C[C@H](CO)N1C[C@H](C)[C@H](CN(C)C(=O)Nc2ccccc2)Oc2c(NC(=O)Nc3ccc(F)cc3)cccc2C1=O	-4	17	3*	0
C/C=C/[C@H](CC(=O)N1Cc2ccccc2C[C@H]1CO)[Si](C)(C)c1ccc(OC)cc1	nt	nt	0.29	94*
N#CCCN(C(=O)c1ccc2c(=O)n3c(nc2c1)CCCC3)c1ccccc1	-1	nt	nt	-8
Cc1cc(C)nc(N2CC(=O)N=C2N)n1	1	nt	nt	nt
C[C@H](CO)N1C[C@H](C)[C@H](CN(C)CC2CC2)Oc2c(NC(=O)CCCCCC(=O)Nc3ccccc3N)cccc2C1=O	nt	0	0.0028	-7
COCCOC(=O)N1C(=O)[C@@]2(c3cc(C#CCCO)ccc31)[C@H](c1ccccc1OCCO)N1[C@H](c3ccccc3)[C@H](c3ccccc3)OC(=O)[C@H]1[C@@H]2C(=O)N1CCc2cc(OC)c(OC)cc2C1	nt	nt	-0.078	95*
C[C@H](CO)N1C[C@H](C)[C@H](CN(C)CC2CCCCC2)Oc2ccc(NC(=O)Nc3ccc(C(F)(F)F)cc3)cc2CC1=O	nt	22	0.18	153*
Clc1cccc(Cc2cn3cc(-c4ccccc4)nc3s2)c1	-7	nt	nt	-18
O=C1N/C(=N\O)S/C1=C/c1ccc(O)cc1	0	nt	nt	nt
